The values below come from PubChem BioAssay.

Assay [1] has as its target Albumin (Bos taurus) (UniProt P02769). Kind of assay: bovine serum albumin binders on microarray, profiling panel, artefact control for SMM control protein annotation, biochemical, small-molecule microarray, Alexa647 label, 635/667 nm fluorescence (AID 1118).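 Further: score merges 667 nm emission intensity and signal-to-noise per printed compound spot.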 Conditions: BSA-A647 binding, fluorescence 635 nm, higher = more signal.
Assay [2] can be described thus: small-molecule microarray binders of probe aXIP, primary screen, biochemical, NeuroSMM set, 635/667 nm fluorescence (AID 1119).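 Further: probe is the protein aXip251-270 applied at 1 µg/mL to compound-printed slides; binding of probe to printed compounds measured as 667 nm fluorescence plus signal to noise.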 Conditions: higher = more signal, called active from +8 up or from −8 down.
Assay [3] in a line: small-molecule binders of probe aNOTCH3, primary screen, biochemical, small-molecule microarray, 635/667 nm fluorescence (AID 1120).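 Further: probe is a biotin-tagged antibody raised against NOTCH3 rather than NOTCH3 protein; score merges spot fluorescence near 667 nm with spot signal to noise.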 As to conditions: higher = more signal.
Assay [4] in a line: small-molecule binders of probe aNOTCH2, primary screen, biochemical, small-molecule microarray, 635/667 nm fluorescence (AID 1121).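 Further: score merges feature fluorescence read at 667 nm with its signal to noise.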 Conditions: higher = more signal.
The target of assay [5] is Carbonic anhydrase 2 (Homo sapiens) (UniProt P00918). Description: CAII small-molecule binders, profiling panel, biochemical, small-molecule microarray, Alexa647-labelled CAII (AID 1122). Conditions: CAII-A647 binding fluorescence, higher = more signal.
Assay [6] in a line: COS7 lysate on small-molecule microarray, probe aHis, 635 nm (AID 1123).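 Further: z-score combines 667nm fluorescence intensity with signal-to-noise per printed compound spot.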 As to conditions: COS7 cell lysate, fluorescence, higher = more signal.
Assay [7] can be described thus: compound binding in COS7 lysate, probe aLAP1, primary screen, cell lysate, small-molecule microarray (AID 1124).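 Further: lysate comes from COS7 cells expressing LAP1 and is applied at 0.3 µg/mL; score merges spot fluorescence near 667 nm with signal-to-noise over triplicate slides.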 As to conditions: probe aLAP1, fluorescence, higher = more signal.
Assay [8] deals with Sam68 (KHDRBS1). Description: Sam68 small-molecule binders, primary screen, biochemical, small-molecule microarray, 635 nm fluorescence (AID 1125).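 Further: score merges 667 nm channel intensity with signal to noise over triplicate slides.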 Conditions: small-molecule microarray binding, higher = more signal.
The test system of assay [9] is Chordin-like protein 2 (CHRDL2). Description: CHRDL2 small-molecule binders, primary screen, biochemical, small-molecule microarray, 635 nm fluorescence (AID 1126).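 Further: printed compound slides probed with Chrdl2 protein at 4 µg/mL for 1 h at 4 C; score merges 667 nm emission intensity with signal to noise over three replicate slides.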 Conditions: small-molecule microarray binding, fluorescence 635 nm; higher = more signal.
Assay [10] addresses Concanavalin-A (Canavalia ensiformis) (UniProt P02866). Kind of assay: ConA small-molecule binders, primary screen, artefact control for SMM control protein annotation, biochemical, small-molecule microarray, Alexa647 label, 635 nm (AID 1127).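 Further: z combines 667 nm emission intensity with signal-to-noise across three replicate slides.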 Conditions: ConA-A647 binding fluorescence, higher = more signal.
Assay [11] in a line: anti-His antibody binders, primary screen, artefact control for SMM control protein annotation, biochemical, small-molecule microarray, 635 nm fluorescence (AID 1128).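 Further: score merges feature fluorescence with signal-to-noise for each printed compound spot.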 As to conditions: anti-His Alexa647 antibody binding, higher = more signal.
Assay [12] has as its system Human papillomavirus type 1a E7 protein (residues 1-88). Kind of assay: HPV1a E7 small-molecule binders, primary screen, biochemical, small-molecule microarray, residues 1-88, 635 nm (AID 1129). Conditions: small-molecule microarray binding, fluorescence 635 nm; higher = more signal.
For assay [13], the target named is Focal adhesion kinase 1 (Homo sapiens) (UniProt Q05397). Description: small-molecule microarray binders of FAK, primary screen, biochemical, 635/667 nm fluorescence, BSA, DTT (AID 1130).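 Further: composite of spot emission at 667 nm and signal to noise over triplicate slides.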 As to conditions: PTK2 binding, 635 nm fluorescence, higher = more signal.
Focal adhesion kinase 1 (Homo sapiens), sequence (Q05397 whole entry, looked up): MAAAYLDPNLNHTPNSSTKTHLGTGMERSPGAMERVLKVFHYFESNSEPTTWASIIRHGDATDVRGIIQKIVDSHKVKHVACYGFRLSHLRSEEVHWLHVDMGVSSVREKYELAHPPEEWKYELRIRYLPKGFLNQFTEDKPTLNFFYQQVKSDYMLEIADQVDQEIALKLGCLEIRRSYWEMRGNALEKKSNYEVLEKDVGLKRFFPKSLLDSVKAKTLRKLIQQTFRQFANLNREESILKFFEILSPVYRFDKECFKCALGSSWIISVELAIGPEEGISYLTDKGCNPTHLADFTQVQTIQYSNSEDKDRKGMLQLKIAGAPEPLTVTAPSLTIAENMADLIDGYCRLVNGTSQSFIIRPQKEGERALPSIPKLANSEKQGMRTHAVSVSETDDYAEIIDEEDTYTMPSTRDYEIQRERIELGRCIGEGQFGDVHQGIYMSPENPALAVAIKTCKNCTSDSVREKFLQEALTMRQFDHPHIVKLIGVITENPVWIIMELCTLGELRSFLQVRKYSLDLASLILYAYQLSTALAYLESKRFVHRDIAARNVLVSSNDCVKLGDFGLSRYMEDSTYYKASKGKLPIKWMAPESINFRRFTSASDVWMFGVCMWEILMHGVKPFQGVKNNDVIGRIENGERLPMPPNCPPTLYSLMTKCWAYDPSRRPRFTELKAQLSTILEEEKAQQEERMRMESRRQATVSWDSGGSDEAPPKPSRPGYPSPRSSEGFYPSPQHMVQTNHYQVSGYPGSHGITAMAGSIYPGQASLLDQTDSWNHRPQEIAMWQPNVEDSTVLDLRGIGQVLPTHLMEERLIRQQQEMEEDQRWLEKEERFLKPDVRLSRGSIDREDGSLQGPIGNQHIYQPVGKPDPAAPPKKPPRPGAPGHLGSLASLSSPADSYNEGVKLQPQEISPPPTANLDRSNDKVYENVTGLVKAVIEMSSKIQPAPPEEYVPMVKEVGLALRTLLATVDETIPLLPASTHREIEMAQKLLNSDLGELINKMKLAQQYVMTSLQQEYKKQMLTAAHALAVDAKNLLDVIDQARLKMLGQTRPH
Assay [14] relates to Fibrinogen (Alexa647-labelled). Description: fibrinogen binders on compound microarrays, profiling panel, artefact control for SMM control-protein annotation, biochemical, small-molecule microarray, 635/667 nm fluorescence (AID 1131).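 Further: z-score merges 667 nm fluorescence with per-spot signal-to-noise over triplicate slides.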 Conditions: fibrinogen-A647 binding fluorescence, higher = more signal.
Assay [15] addresses Follistatin (Homo sapiens) (UniProt P19883). Kind of assay: follistatin binders on small-molecule microarrays, primary screen, biochemical, small-molecule microarray, 635/667 nm fluorescence (AID 1132). Conditions: FST binding, 635 nm fluorescence, higher = more signal.
Assay [16] has as its target Fibroblast growth factor 2 (Homo sapiens) (UniProt P09038). Kind of assay: FGF2 binders on small-molecule microarrays, primary screen, biochemical, small-molecule microarray, 635/667 nm fluorescence (AID 1133). As to conditions: small-molecule microarray binding, FGF2, fluorescence 635/667; higher = more signal.
Assay [17] in a line: mitochondrial membrane potential change in A549 cells, profiling panel, cell-based, JC-1 fluorescence, basal, 24 h, 100 nL (AID 1138).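 Further: A549 lung adenocarcinoma cells under basal conditions with no added stimulus; test concentration not given here.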 Conditions: higher = more signal.
The test system of assay [18] is Lefty1. Description: Lefty1 binders on small-molecule microarrays, primary screen, biochemical, small-molecule microarray, 635/667 nm fluorescence (AID 1139). Conditions: small-molecule microarray binding, fluorescence 635/667; higher = more signal.
Assay [19] has as its system wheat germ agglutinin (Triticum aestivum), Alexa647-labelled. Kind of assay: wheat germ agglutinin binders on compound microarrays, profiling panel, artefact control for SMM control-protein annotation, biochemical, small-molecule microarray, 635/667 nm fluorescence (AID 1140).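 Further: score merges 667 nm feature emission with signal to noise over triplicate slides.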 As to conditions: WGA-A647 binding, 635 nm fluorescence, higher = more signal.
Assay [20] has as its target Luciferin 4-monooxygenase (Photinus pyralis) (UniProt P08659). Kind of assay: firefly luciferase enzyme inhibitors, primary screen, biochemical, luminescence, purified enzyme, 2006 set (AID 1141).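 Further: cell-free assay with purified firefly luciferase at 100 ng per well in PBS; test concentration not given here.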 Conditions: SteadyGlo luminescence, 30 min, higher = more signal, called active from +8 up or from −8 down.

The source made the active and inactive calls.

Concanavalin-A (Canavalia ensiformis), sequence (P02866 whole entry, looked up): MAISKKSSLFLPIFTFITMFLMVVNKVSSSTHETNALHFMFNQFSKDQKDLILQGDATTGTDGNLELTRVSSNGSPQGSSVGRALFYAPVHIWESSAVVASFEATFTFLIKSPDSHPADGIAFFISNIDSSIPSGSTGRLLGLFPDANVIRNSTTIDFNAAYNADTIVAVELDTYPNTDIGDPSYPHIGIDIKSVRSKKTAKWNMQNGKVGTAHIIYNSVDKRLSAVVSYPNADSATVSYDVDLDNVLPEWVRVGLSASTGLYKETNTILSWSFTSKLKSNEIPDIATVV
Luciferin 4-monooxygenase (Photinus pyralis), sequence (P08659 whole entry, looked up): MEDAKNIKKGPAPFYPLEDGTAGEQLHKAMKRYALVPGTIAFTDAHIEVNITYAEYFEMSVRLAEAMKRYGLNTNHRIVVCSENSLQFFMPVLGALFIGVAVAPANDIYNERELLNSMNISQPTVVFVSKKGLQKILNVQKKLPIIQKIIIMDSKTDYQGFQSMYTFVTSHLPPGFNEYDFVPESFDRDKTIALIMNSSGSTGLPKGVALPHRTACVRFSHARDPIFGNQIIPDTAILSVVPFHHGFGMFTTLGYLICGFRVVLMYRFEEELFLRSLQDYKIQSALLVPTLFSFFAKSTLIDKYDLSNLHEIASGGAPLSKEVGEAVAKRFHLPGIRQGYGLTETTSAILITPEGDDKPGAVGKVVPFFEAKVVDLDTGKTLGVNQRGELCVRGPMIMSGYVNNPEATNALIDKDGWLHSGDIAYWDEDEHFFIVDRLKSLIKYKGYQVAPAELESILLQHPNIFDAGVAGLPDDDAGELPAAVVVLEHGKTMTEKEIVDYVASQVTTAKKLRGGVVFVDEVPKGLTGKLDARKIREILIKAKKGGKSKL
Albumin (Bos taurus), sequence (P02769 whole entry, looked up): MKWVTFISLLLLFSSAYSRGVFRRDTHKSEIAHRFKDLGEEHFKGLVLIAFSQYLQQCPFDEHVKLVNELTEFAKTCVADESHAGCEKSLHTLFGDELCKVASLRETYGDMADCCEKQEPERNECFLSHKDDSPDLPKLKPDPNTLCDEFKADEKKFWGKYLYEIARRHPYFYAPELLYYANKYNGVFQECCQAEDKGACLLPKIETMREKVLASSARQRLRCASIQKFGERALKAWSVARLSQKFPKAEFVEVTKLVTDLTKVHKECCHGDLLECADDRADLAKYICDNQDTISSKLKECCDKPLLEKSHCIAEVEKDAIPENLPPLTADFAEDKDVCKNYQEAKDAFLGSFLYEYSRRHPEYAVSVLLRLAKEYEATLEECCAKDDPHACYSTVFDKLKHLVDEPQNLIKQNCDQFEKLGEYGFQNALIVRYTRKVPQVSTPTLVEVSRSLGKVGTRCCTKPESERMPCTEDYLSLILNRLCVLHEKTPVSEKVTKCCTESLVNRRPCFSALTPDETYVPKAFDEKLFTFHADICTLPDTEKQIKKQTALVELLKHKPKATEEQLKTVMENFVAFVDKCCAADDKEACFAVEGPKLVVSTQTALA
Fibroblast growth factor 2 (Homo sapiens), sequence (P09038 whole entry, looked up): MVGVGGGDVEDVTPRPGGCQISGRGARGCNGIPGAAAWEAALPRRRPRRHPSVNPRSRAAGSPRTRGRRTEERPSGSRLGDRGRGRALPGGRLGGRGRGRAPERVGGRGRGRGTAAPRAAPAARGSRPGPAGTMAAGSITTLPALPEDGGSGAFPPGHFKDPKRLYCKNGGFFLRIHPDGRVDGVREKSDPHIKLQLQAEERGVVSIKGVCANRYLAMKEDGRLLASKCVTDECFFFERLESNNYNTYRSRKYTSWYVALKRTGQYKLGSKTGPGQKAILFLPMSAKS
Follistatin (Homo sapiens), sequence (P19883 whole entry, looked up): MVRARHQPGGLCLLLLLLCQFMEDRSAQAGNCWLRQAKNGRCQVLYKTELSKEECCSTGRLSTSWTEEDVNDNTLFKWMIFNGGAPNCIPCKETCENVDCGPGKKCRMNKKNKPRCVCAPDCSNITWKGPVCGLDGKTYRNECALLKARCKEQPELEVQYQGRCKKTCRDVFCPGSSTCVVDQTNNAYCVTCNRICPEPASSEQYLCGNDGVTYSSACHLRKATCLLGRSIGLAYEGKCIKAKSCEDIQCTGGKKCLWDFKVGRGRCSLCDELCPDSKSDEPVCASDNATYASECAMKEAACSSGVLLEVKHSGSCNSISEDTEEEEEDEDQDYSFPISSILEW

Turning to `[N-]=[N+]=NCc1ccccc1C[C@@]1(C(=O)NCC(O)CO)N=C(c2ccc(OCCCO)cc2)O[C@@H]1c1ccccc1` (stereo not given in full), the composite z-score in [1] is 0.992; in [3], -0.0077; in [4], 0.0996; in assay [5], 0.432; in assay [6], 2.82; in [7], -0.177. The composite z-score in assay [8] was 0.331; in [9], -0.247; in [10] it was -1.11; in [11], 1.86; in assay [12], 0.0034; in assay [13] it was -0.225. The composite z-score in [14] was -0.513; in [15] it was 0.602; in [16], -0.287; in assay [18], -1.7; in [19], 0.276. For the same molecule, the composite Z-score in assay [2] was -0.191 (inactive). Further, the results for the z-score in assay [17] and in assay [20] were 0.663 and -1.69 (inactive), respectively.

With `COc1ccc(C(O)C2C=CC3C(=O)N(C)C(=O)C3N2N(c2ccccc2)c2ccccc2)c2ccccc12` (stereo not given), the composite z-score in [1] is -0.111; in assay [3], 0.237; in assay [4] it was -0.0017; in [5], 0.677; in [6], -0.198; in [7] it was 0.976. Further, the composite z-score in assay [8] was -0.481; in [9] it was 0.776; in assay [10], 0.369; in assay [11], 2.54; in assay [12], -0.172; in [13], -0.278. Besides, the composite z-score in assay [14] turned out to be 0.384; in assay [15], 1.41; in [16], 0.392; in assay [18] it was 1.09; in assay [19], 1.07. Besides, the composite Z-score in [2] is 1.39 (inactive). Also, the results for the z-score in assay [17] and in assay [20] were 0.419 and -0.091 (inactive), respectively.

`C=C(/C(=C/C[C@H](OC(=O)c1ccncc1)c1ccc(OCCO)cc1)c1cc(C(=O)OC)ccc1OC)C(C)C`: the composite z-score is 0.605 in assay [1]; -0.0362 in assay [3]; -0.135 in [4]; 0.514 in assay [5]; 1.15 in assay [6]; 0.284 in assay [7]. The composite z-score in assay [8] is 0.516; in assay [9] it was -0.0985; in [10], 0.985; in assay [11], 0.785; in [12] it was 1; in [13], 0.359. Besides, the composite z-score in [14] is 0.821; in assay [15], 0.789; in assay [16] it was 0.494; in assay [18] it was 0.546; in assay [19], 0.681. In assay [2], the composite Z-score is -0.0856 (inactive). The z-score in assay [17] was -0.228; in assay [20], -0.357 (inactive).

As to `COC(=O)c1c(CC[C@@H](CO)NC(=O)NCCc2c[nH]c3ccccc23)oc(C(=O)Cc2ccccc2)c1C(=O)OC`, the composite z-score in [1] was 0.0018; in assay [3], 0.0842; in assay [4] it was -0.14; in assay [5] it was 0.112; in assay [6] it was 0.452; in assay [7], -0.161. Further, the composite z-score in assay [8] came to 0.583; in assay [9], 0.149; in assay [10], 0.467; in assay [11] it was 0.108; in [12], 0.27; in assay [13], 0.131. Further, the composite z-score in [14] came to 0.273; in [15], 0.368; in [16], 0.251; in [18], 0.456; in [19] it was 0.0707. Further, in [2], the composite Z-score is -0.326 (inactive). The z-score in assay [17] was -0.364; in assay [20], 0.521 (inactive).

Regarding `CCCC[C@H]1C[C@@H]1[C@@H]1N(P(=O)(c2ccccc2)c2ccccc2)C[C@@](O)(c2ccccc2)CC12CC2`, the composite z-score in assay [1] was determined as 0.951; in assay [3], 0.169; in [4], 0.0525; in assay [5] it was 0.374; in assay [6], 2.28; in [7], 0.473. In addition, the composite z-score is 0.944 in assay [8]; -1.95 in assay [9]; 0.499 in assay [10]; 0.127 in assay [11]; 0.973 in [12]; 0.663 in assay [13]. Moreover, the composite z-score in [14] is 0.955; in assay [15] it was 0.208; in [16], 0.0514; in assay [18], -1.06; in assay [19] it was 0.727. For the same molecule, in assay [2], the composite Z-score is 0.863 (inactive). The z-score in assay [17] is -1.57; in assay [20], 2.35 (inactive).
